The source made the active and inactive calls. Rule for the calls: active = hit-call score of the fitted dose curve at least 0.9, where 1 is the maximum; inactive = score below 0.9.

The nature of assay [1]: ATG_CRE_CIS: Attagene CIS-FACTORIAL HepG2 Assay for human cAMP Responsive Element (CRE) binding protein 3 (AID 2282926). The following applies: HepG2 CRE cis-reporter, Attagene multiplexed mRNA; actives raise or lower the signal. In a few lines:
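Transfected HepG2 were treated for 24 hours, then RNA was extracted and reporter cDNA amplified with sequence-specific primers. Labelled fragments were separated by capillary electrophoresis, and the CRE signal was fitted bidirectionally with DMSO as baseline.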

Assay [2] deals with CCAAT/enhancer-binding protein beta (Homo sapiens) (UniProt P17676). Nature of the assay: ATG_C_EBP_CIS: Attagene CIS-FACTORIAL HepG2 Assay for human CCAAT/Enhancer Binding Protein (C/EBP) beta (AID 2282927). To be noted: HepG2 Attagene cis-factorial transcription factor reporter; actives raise or lower the signal. In a few lines: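 Following a 24 h incubation with test chemical, transfected HepG2 cells yielded RNA whose reporter transcripts were quantified by RT-PCR and fluorescent capillary electrophoresis, with DMSO serving as baseline for bidirectional fitting.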
Chain of CCAAT/enhancer-binding protein beta (Homo sapiens) (P17676 whole entry, looked up): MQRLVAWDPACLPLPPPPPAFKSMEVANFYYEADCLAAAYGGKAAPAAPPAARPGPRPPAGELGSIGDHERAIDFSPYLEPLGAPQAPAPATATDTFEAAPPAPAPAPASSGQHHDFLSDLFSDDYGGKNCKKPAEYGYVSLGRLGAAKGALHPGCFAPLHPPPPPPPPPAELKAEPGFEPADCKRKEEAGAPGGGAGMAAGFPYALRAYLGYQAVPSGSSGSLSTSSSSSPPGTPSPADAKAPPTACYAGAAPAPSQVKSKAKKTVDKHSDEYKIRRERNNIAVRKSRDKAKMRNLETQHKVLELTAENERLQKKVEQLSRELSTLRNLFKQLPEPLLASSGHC

Assay [3] in a line: ATG_CMV_CIS: Attagene CIS-FACTORIAL HepG2 Assay for human CMV (Internal Marker) (AID 2282928).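 Note: endpoint acts as a background internal control marker rather than a target.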 The following applies: HepG2 CMV promoter reporter, transcription factor profiling; actives raise or lower the signal. In a few lines:
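After transient transfection of HepG2 with reporter transcription units driven by cis-regulatory promoters, cells receive test chemical for 24 h. Labeled reporter amplicons, digested with HpaI, are sized and quantified by capillary electrophoresis against DMSO.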

The nature of assay [4]: ATG_DR4_LXR_CIS: Attagene CIS-FACTORIAL HepG2 Assay for human Liver X Receptor (LXR), DR4 submotif (AID 2282929). To be noted: HepG2 Attagene DR4 cis-reporter, mRNA transcription; actives raise or lower the signal. In a few lines:
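Measures endogenous transcription factor activity via a DR4-driven reporter transcript in human HepG2 cells. Compounds incubated 24 h; mRNA quantified by RT-PCR and capillary electrophoresis, analysed as gain or loss of signal versus DMSO.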

The target in assay [5] is Aryl hydrocarbon receptor (Homo sapiens) (UniProt P35869). The assay can be described thus: ATG_Ahr_CIS: Attagene CIS-FACTORIAL HepG2 Assay for human Aryl Hydrocarbon Receptor (Ahr) (AID 2282930). The following applies: HepG2 AhR cis-factorial reporter transcription; actives raise or lower the signal. In a few lines:
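Values derive from bidirectional fitting against DMSO negative control. Underlying signal: cis-element reporter mRNA in transiently transfected HepG2, harvested 24 h post-dose and measured by RT-PCR plus capillary electrophoresis.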

A short description of assay [6]: ATG_AP_1_CIS: Attagene CIS-FACTORIAL HepG2 Assay for human Activator Protein 1 (AP-1) (AID 2282931). To be noted: HepG2 Attagene cis-factorial AP-1 reporter mRNA; actives raise or lower the signal. In a few lines:
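Bidirectional concentration-response fitting against DMSO controls. Underlying signal: reporter mRNA from cis-promoter constructs in transiently transfected HepG2, measured after 24 h by RT-PCR and capillary electrophoresis.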

A short description of assay [7]: ATG_AP_2_CIS: Attagene CIS-FACTORIAL HepG2 Assay for human Activator Protein 2 (AP-2) (AID 2282932). To be noted: HepG2 AP-2 cis-reporter, Attagene transcription factor profiling; actives raise or lower the signal. In a few lines:
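HepG2 cells were transiently transfected with multiple cis-promoter reporter transcription units and dosed for 24 h. Reporter mRNA was measured by RT-PCR with capillary electrophoresis fluorescence; bidirectional fits relative to DMSO baseline.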

Assay [8] in a line: ATG_BRE_CIS: Attagene CIS-FACTORIAL HepG2 Assay for human Bone Morphogenetic Protein (BMP) Response Element (BRE) (AID 2282933). To be noted: HepG2 BMP response element reporter, Attagene transcription factor profiling; actives raise or lower the signal. In a few lines:
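After a 24 h chemical treatment, transiently transfected HepG2 cells were lysed for RNA; reporter transcripts were quantified by fluorescent RT-PCR and capillary electrophoresis, normalised to DMSO.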

Assay [9] has as its target Transcription factor E2F1 (Homo sapiens) (UniProt Q01094). Nature of the assay: ATG_E2F_CIS: Attagene CIS-FACTORIAL HepG2 Assay for human E2F Transcription Factor 1 (AID 2282935). The following applies: HepG2 Attagene cis-reporter, E2F reporter RNA transcripts; actives raise or lower the signal. In a few lines:
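HepG2 cells transiently transfected with multiplexed cis-element reporter units, dosed for 24 h. Reporter mRNA measured by RT-PCR, 6-FAM primer-extension labeling, HpaI digestion and capillary electrophoresis; bidirectional fit versus DMSO baseline.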

Assay [10] in a line: ATG_M_61_CIS: Attagene CIS-FACTORIAL HepG2 Assay for M61 Transcription Factor (Internal Marker) (AID 2282937). To be noted: HepG2 Attagene CIS-FACTORIAL M61 internal marker reporter; actives raise or lower the signal. In a few lines:
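Fluorescence from labelled cDNA fragments, separated by capillary electrophoresis, quantifies reporter induction. HepG2 cells bearing transiently transfected cis-promoter MRTUs were incubated with test chemical for 24 h; DMSO defined baseline for gain/loss fitting.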

Assay [11] in a line: ATG_EGR_CIS: Attagene CIS-FACTORIAL HepG2 Assay for human Early Growth Response 1 (EGR1) (AID 2282938). To be noted: HepG2 Attagene CIS-FACTORIAL EGR reporter mRNA; actives raise or lower the signal. In a few lines: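 Cell-based multiplex transcription assay: HepG2 carrying transfected cis-element reporter units, 24 h chemical treatment. Fluorescence from capillary electrophoresis of RT-PCR products gives mRNA levels; fitting is bidirectional relative to DMSO.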

Assay [12] in a line: ATG_M_19_CIS: Attagene CIS-FACTORIAL HepG2 Assay for M19 Transcription Factor (Internal Marker) (AID 2282939). The following applies: HepG2 Attagene CIS-FACTORIAL M19 internal marker reporter; actives raise or lower the signal. In a few lines: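 In this multiplexed cell assay, transiently transfected HepG2 reporter units report endogenous transcription-factor activity; after 24 hours of treatment, labelled reporter cDNA fragments are quantified by capillary electrophoresis and fitted bidirectionally against DMSO.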

Assay [13] can be described thus: ATG_Ets_CIS: Attagene CIS-FACTORIAL HepG2 Assay for human Erythroblast Transformation Specific (ETS) (AID 2282941). To be noted: HepG2 ETS cis-reporter transcription, actives raise or lower the signal. In a few lines:
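Human HepG2 hepatoma cells were transiently transfected with promoter-driven reporter constructs and treated for 24 hours. Reporter transcripts were quantified by RT-PCR with fluorescent primer extension; bidirectional curve fitting used DMSO as reference.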

The target in assay [14] is Hepatocyte nuclear factor 3-beta (Homo sapiens) (UniProt Q9Y261). The assay can be described thus: ATG_FoxA2_CIS: Attagene CIS-FACTORIAL HepG2 Assay for human Forkhead box A2 (FOXA2) (AID 2282942). The following applies: HepG2 cis-reporter transcription factor activity, 24 h; actives raise or lower the signal. In a few lines: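 In transiently transfected human HepG2 cells, promoter-driven reporter mRNA levels after 24 h chemical exposure are determined via RT-PCR with capillary electrophoresis. DMSO serves as baseline for bidirectional fitting.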
Chain of Hepatocyte nuclear factor 3-beta (Homo sapiens) (Q9Y261 whole entry, looked up): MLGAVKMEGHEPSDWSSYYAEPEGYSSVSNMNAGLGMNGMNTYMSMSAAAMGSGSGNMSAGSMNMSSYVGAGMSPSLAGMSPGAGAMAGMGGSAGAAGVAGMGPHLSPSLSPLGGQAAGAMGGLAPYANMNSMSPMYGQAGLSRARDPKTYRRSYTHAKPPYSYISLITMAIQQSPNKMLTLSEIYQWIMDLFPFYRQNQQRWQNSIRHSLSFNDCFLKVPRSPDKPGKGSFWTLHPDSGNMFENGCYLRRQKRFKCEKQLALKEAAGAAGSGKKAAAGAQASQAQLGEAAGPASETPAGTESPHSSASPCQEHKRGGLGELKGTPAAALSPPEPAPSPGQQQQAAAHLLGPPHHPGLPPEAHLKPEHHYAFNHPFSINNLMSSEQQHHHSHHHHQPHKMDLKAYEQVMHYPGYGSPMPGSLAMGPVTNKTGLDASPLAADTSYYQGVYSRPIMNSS

Assay [15] in a line: ATG_FoxO_CIS: Attagene CIS-FACTORIAL HepG2 Assay for human Forkhead box O (FoxO) (AID 2282943). To be noted: HepG2 Attagene cis-reporter, FoxO element, mRNA; actives raise or lower the signal. In a few lines: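 Values reflect reporter mRNA induction or loss in HepG2 cells 24 h post-dosing, fitted bidirectionally with DMSO as negative control and baseline. Detection used RT-PCR and fluorescence capillary electrophoresis.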

Assay [16] can be described thus: ATG_GLI_CIS: Attagene CIS-FACTORIAL HepG2 Assay for human Zinc Finger Protein GLI1 (AID 2282945). To be noted: HepG2, Attagene cis-factorial reporter mRNA, GLI element; actives raise or lower the signal. In a few lines: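 HepG2 cells transiently transfected with cis-promoter multiplexed reporter units report endogenous transcription factor activity. After 24 h chemical exposure, reporter mRNA was quantified by RT-PCR, 6-FAM labelling, HpaI digestion and capillary electrophoresis, with bidirectional fitting against DMSO.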

A short description of assay [17]: ATG_E_Box_CIS: Attagene CIS-FACTORIAL HepG2 Assay for human Enhancer Box (E-box) (AID 2282936). To be noted: HepG2 E-box cis-reporter transcription, actives raise or lower the signal. In a few lines: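 HepG2 cells transiently transfected with multiplexed cis-element reporter units sensing endogenous transcription factor activity; 24 h compound exposure. Reporter mRNA measured by RT-PCR, 6-FAM primer extension, HpaI digestion and capillary electrophoresis; bidirectional fit versus DMSO.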

Assay [18] addresses Bile acid receptor (Homo sapiens) (UniProt Q96RI1). Nature of the assay: ATG_IR1_CIS: Attagene CIS-FACTORIAL HepG2 Assay for human Nuclear Receptor Subfamily 1 Group H Member 4 (NR1H4), IR1 submotif (AID 2282946). To be noted: IR1 reporter transcription, actives raise or lower the signal. In a few lines: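 Transient MRTU transfection, HepG2; 24 h dosing; RNA → RT-PCR → 6-FAM primer extension → HpaI digest → capillary electrophoresis fluorescence. Gain/loss of signal fitted relative to DMSO.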

Assay [19] has as its target Retinoic acid receptor alpha (Homo sapiens) (UniProt P10276). Nature of the assay: ATG_DR5_RAR_CIS: Attagene CIS-FACTORIAL HepG2 Assay for human Retinoic Acid Receptor Alpha (RARE), DR5 submotif (AID 2282934). To be noted: HepG2 Attagene cis-factorial RARE DR5 reporter, mRNA; actives raise or lower the signal. In a few lines: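 Endpoint fitted in both directions relative to DMSO as negative control. It reflects DR5 cis-element reporter mRNA induction in transiently transfected HepG2 cells, measured 24 h after dosing through RT-PCR and fluorescent capillary electrophoresis.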

Chain of Aryl hydrocarbon receptor (Homo sapiens) (P35869 whole entry, looked up): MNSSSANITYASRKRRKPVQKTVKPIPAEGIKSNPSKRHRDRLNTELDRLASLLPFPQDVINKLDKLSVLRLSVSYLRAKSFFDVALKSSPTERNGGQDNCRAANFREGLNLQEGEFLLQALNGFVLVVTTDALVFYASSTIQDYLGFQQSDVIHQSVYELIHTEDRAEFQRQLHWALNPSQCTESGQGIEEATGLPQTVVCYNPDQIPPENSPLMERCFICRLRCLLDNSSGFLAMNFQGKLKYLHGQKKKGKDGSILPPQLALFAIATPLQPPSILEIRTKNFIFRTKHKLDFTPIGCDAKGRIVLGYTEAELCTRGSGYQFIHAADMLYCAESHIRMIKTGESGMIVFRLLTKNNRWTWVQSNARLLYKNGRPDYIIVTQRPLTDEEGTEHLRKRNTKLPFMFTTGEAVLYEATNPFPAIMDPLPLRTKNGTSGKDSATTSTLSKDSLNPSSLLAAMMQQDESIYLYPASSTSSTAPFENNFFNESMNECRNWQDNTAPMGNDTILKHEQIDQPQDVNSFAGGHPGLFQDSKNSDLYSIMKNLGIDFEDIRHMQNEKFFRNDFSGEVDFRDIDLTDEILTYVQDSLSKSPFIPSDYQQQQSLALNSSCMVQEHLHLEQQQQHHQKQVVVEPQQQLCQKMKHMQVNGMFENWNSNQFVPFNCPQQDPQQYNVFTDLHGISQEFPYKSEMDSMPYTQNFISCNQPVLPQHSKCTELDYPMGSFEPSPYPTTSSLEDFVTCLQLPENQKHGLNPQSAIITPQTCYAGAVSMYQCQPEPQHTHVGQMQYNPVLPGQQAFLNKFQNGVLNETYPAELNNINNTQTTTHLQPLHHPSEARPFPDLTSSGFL
Chain of Transcription factor E2F1 (Homo sapiens) (Q01094 whole entry, looked up): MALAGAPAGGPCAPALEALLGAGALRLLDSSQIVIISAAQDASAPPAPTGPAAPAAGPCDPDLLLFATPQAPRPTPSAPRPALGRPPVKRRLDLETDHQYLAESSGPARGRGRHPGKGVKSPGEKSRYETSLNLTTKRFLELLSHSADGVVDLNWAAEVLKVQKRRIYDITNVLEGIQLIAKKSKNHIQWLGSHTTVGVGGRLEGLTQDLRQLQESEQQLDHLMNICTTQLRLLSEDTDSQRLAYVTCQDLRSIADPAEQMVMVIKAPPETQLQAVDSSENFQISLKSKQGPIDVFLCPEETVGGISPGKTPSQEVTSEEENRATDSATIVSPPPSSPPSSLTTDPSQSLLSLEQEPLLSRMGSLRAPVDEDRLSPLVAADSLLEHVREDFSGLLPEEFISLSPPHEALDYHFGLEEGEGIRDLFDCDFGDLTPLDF
Chain of Bile acid receptor (Homo sapiens) (Q96RI1 whole entry, looked up): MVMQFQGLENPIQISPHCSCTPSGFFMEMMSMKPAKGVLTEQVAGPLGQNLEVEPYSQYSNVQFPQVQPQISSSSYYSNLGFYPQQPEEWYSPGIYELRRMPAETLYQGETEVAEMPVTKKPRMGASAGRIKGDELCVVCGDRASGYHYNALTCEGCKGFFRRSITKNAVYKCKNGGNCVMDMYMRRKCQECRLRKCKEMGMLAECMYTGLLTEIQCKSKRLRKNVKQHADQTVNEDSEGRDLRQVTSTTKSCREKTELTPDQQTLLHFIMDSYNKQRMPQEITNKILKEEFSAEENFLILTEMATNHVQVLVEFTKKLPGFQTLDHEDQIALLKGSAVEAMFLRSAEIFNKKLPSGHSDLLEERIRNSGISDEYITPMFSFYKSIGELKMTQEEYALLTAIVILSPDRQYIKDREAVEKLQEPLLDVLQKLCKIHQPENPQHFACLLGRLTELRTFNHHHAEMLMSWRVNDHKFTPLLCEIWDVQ
Chain of Retinoic acid receptor alpha (Homo sapiens) (P10276 whole entry, looked up): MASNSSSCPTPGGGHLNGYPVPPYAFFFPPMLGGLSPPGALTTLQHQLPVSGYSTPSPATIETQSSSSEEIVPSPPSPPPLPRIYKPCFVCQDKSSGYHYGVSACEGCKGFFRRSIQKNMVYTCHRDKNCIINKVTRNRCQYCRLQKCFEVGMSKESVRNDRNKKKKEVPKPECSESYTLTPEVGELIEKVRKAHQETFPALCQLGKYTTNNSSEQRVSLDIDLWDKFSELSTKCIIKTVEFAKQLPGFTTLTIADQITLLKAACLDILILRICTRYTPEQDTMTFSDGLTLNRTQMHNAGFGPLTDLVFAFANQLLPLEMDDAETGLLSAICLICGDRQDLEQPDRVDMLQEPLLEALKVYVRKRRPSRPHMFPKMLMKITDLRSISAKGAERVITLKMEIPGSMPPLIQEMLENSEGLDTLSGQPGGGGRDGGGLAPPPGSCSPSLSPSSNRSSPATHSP

Regarding `COP(=O)(NC(C)=O)SC` (configuration not stated), the outcome in [1], in assay [2], in [3], in assay [4], in assay [5] and in assay [6] was inactive. Besides, the outcome in assay [7], in assay [8], in assay [9], in assay [10], in assay [11] and in assay [12] was inactive. Moreover, the result in assay [13], in assay [14], in assay [15] and in assay [16] was inactive.
As usually defined, the AC50 is the concentration giving half of the maximal activity seen. Consider `COP(=O)(OC)SCn1c(=O)oc2cc(Cl)cnc21`, for which the half-maximal activity concentration (AC50) in [1] was 18.1 µM (active); in assay [4], 10.4 µM (active). For the same molecule, the outcome in assay [2], in assay [3], in [5], in assay [6], in assay [7] and in assay [8] was inactive. For the same molecule, the outcome in assay [9], in [10], in assay [11], in assay [12], in assay [13] and in assay [14] was inactive. In addition, the outcome in assay [15] and in assay [16] was inactive.
As for `CNC(=O)Oc1cccc2c1OC(C)(C)O2`, the AC50 in assay [1] is 50 µM (active); in [2] it was 19.3 µM (active); in assay [3] it was 35.9 µM (active); in assay [6] it was 61 µM (active); in assay [8], 42 µM (active); in assay [13] it was 75.9 µM (active). The result in assay [4], in assay [5], in assay [7], in [9], in assay [17] and in assay [10] was inactive. For the same molecule, the result in assay [11], in [12], in assay [14], in assay [15], in assay [16] and in [18] was inactive.
Take `CC(C1CC1)C(O)(Cn1cncn1)c1ccc(Cl)cc1` (configuration not stated): the call in assay [1], in assay [2], in assay [3], in assay [5], in assay [6] and in assay [7] was inactive. Moreover, the molecule was classed as inactive in assay [8], in assay [19], in assay [9], in [10], in assay [11] and in [12]. Also, the molecule was classed as inactive in [13], in assay [14], in assay [15] and in [16]. Further, in [4], the AC50 is 11.3 µM (active).

For the origin of these results see PubChem BioAssay (EPA / NIEHS).
